# Measurements taken from PubChem BioAssay (NCI).
# Where “and” joins values, the source holds several entries; their conditions need not be identical. Identical values can stand only once. Compounds without any hit were thinned out: in the full panel of roughly 79,000, 15% have a hit. The source holds several records for some structures; these can differ, active in one and inactive in another. Calls of active or inactive are those of the source. Rule as the data show it: active = growth inhibition above about 70%; inactive = the rest.
# Assays:
# [1] = NCI Yeast Anticancer Drug Screen. Data for the rad50 strain (AID 155);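 also: 0% = growth of vehicle-only cultures of the same strain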; settings: S. cerevisiae rad50 strain growth inhibition, stronger effect = higher value
# How it was run: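 Inhibition values express reduced yeast growth in compound-treated cultures relative to vehicle-treated controls.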
# [2] = NCI Yeast Anticancer Drug Screen. Data for the mec2-1 strain (AID 157); settings: S. cerevisiae mec2-1 strain, stronger effect = higher value
# How it was run: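 Yeast mec2-1 mutant treated with compound. Readout: growth inhibition vs vehicle controls.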
# [3] = NCI Yeast Anticancer Drug Screen. Data for the sgs1 mgt1 strain (AID 161);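 also: 0% = growth of cultures given vehicle only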; settings: S. cerevisiae sgs1 mgt1 strain, stronger effect = higher value
# How it was run: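 Genetically altered yeast, compound exposure, growth inhibition relative to vehicle.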
# [4] = NCI Yeast Anticancer Drug Screen. Data for the cln2 rad14 strain (AID 165);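 also: 0% = growth equal to vehicle treated cultures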; settings: S. cerevisiae cln2 rad14 strain, stronger effect = higher value
# How it was run: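 cln2 rad14 yeast strain; compound exposure; growth inhibition read vs vehicle controls.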
# [5] = NCI Yeast Anticancer Drug Screen. Data for the bub3 strain (AID 167); settings: S. cerevisiae bub3 mutant strain, stronger effect = higher value
# How it was run: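 Steps: expose the mutant yeast strain to compound; grow alongside vehicle-treated cultures; measure growth; express inhibition against the vehicle cultures.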
# [6] = NCI Yeast Anticancer Drug Screen. Data for the mlh1 rad18 strain (AID 175); settings: S. cerevisiae mlh1 rad18 strain growth inhibition, stronger effect = higher value
# How it was run: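 Yeast w/ defined DNA-repair lesions; compound exposure; growth vs vehicle controls → % inhibition.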
# [7] = at 5.0 µM (retest, dose inferred, filed as 0.5)
# [8] = at 50.0 µM (retest, dose inferred, filed as 5.0)
SMILES,"growth inhibition [1, 7]","growth inhibition [1, 8]",growth inhibition ([1]; at 50.0 µM),"growth inhibition [2, 7]","growth inhibition [2, 8]",growth inhibition ([2]; at 50.0 µM),"growth inhibition [3, 7]","growth inhibition [3, 8]",growth inhibition ([3]; at 50.0 µM),"growth inhibition [4, 7]","growth inhibition [4, 8]",growth inhibition ([4]; at 50.0 µM),"growth inhibition [5, 7]","growth inhibition [5, 8]",growth inhibition ([5]; at 50.0 µM),"growth inhibition [6, 7]","growth inhibition [6, 8]",growth inhibition ([6]; at 50.0 µM)
Cc1c2cc[n+](C)cc2c(C)c2c1[nH]c1ccccc12,28% (inactive),68% (inactive),27.5% (inactive) and 40.4% (inactive),18% (inactive),22% (inactive),29.2% (inactive) and -21.1% (inactive),28% (inactive),36% (inactive),75.7% (active) and -25% (inactive),27% (inactive),32% (inactive),23.8% (inactive) and 2.8% (inactive),12% (inactive),31% (inactive),62.8% (inactive) and -38.5% (inactive),16% (inactive),39% (inactive),54.5% (inactive) and 26.9% (inactive)
CC(C)Oc1ccc(Nc2ccccc2)cc1,-2% (inactive),61% (inactive),-1.65% (inactive) and 37% (inactive),-9% (inactive),15% (inactive),-2.9% (inactive) and 50.2% (inactive),-1% (inactive),43% (inactive),-8.3% (inactive) and 56.8% (inactive),0% (inactive),-18% (inactive),-21.6% (inactive) and 36.1% (inactive),42% (inactive),62% (inactive),-16.4% (inactive) and 33.5% (inactive),-4% (inactive),20% (inactive),-9.65% (inactive) and 40.1% (inactive)
CCN1CCC(O)(/C=C/c2ccc(C)cc2)C(C(=O)/C=C/c2ccc(C)cc2)C1 (stereo unspecified),20% (inactive),98% (active),90.1% (active),15% (inactive),99% (active),91.4% (active),-29% (inactive),99% (active),91.2% (active),9% (inactive),99% (active),91.8% (active),14% (inactive),99% (active),90.6% (active),24% (inactive),98% (active),92.7% (active)
CCN1/C(=C/C=C/C=C/c2sc3ccccc3[n+]2CC)Sc2ccccc21,97% (active),25% (inactive),56.1% (inactive) and 66.5% (inactive),98% (active),28% (inactive),64.7% (inactive) and 70.8% (active),96% (active),11% (inactive),79.5% (active) and 58.2% (inactive),93% (active),28% (inactive),67.7% (inactive) and 65.2% (inactive),97% (active),1% (inactive),53.8% (inactive) and 52.5% (inactive),96% (active),14% (inactive),54.5% (inactive) and 43.6% (inactive)
c1cc2c3c(c1)c1cc4c(cc1c[n+]3CC2)OCO4,14% (inactive),38% (inactive),89.9% (active),23% (inactive),36% (inactive),92.5% (active),25% (inactive),41% (inactive),92.1% (active),13% (inactive),18% (inactive),90.8% (active),2% (inactive),20% (inactive),90.8% (active),25% (inactive),51% (inactive),90.9% (active)
COC(=O)[C@]1(C)CCC[C@]2(C)c3cc(C(C)=O)c(C(C)C)cc3CC[C@@H]12,-1% (inactive),-11% (inactive),92.5% (active) and -4.55% (inactive),7% (inactive),10% (inactive),95.5% (active) and -11.9% (inactive),-4% (inactive),-27% (inactive),93.5% (active) and -5.45% (inactive),-1% (inactive),-2% (inactive),99.5% (active) and -40.8% (inactive),1% (inactive),0% (inactive),98.5% (active) and -5.05% (inactive),-2% (inactive),8% (inactive),97% (active) and -12.2% (inactive)
CCO/C(=C\C=O)C1CCC2C3CC=C4CC(OC(C)=O)CCC4(C)C3CCC12C (stereo unspecified),7% (inactive),45% (inactive),63.4% (inactive),-1% (inactive),75% (active),51.5% (inactive),8% (inactive),86% (active),55.9% (inactive),2% (inactive),53% (inactive),55.1% (inactive),-3% (inactive),74% (active),23.4% (inactive),14% (inactive),94% (active),53.5% (inactive)
